Screening data deposited in PubChem by Sanford-Burnham Center for Chemical Genomics.
Sampled rows, rich in hits. Any-hit rate of the full collection: about 4.1%.
beta cell repl: inducers of beta-cell replication in MIN6 cells; MIN6 cells proliferation, ATPlite luminescence, 48 h; cells starved in 0.2% serum; 100% = growth in 10% serum; 330,000 tested, 0.29% active; proliferation, % at 10 µM; AID 2380;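 active = compounds whose signal lies at least 3.5 SD above the mean of all wells on their plate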;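 also: 0% = DMSO-treated cells in low-serum medium and 100% = 10% serum control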
GRIN3A LBD mod: modulators (binders) of human NR3A ligand-binding domain. NR3A LBD differential scanning fluorimetry, Tm shift; 0% = protein alone, 100% = glycine-bound protein. Tm shift relative to glycine control, % at 25 µM. 340,000 tested, 2.5% active;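 active = melting temperature shift of at least 10% of the positive control shift, at one fixed dose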
FAS TE block: blocks the thioesterase domain of human fatty acid synthase | P49327 | recombinant FAS-TE, OMFH fluorogenic substrate, fluorescence endpoint | inhibition, % at 15 µM | 360,000 tested, 0.67% active | AID 602261;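 active = compounds whose normalised, plate-corrected inhibition of enzyme fluorescence in the single-dose primary screen is 50% or more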;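 also: 0% = DMSO with enzyme and 100% = substrate without enzyme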
pCIP destab: p/CIP protein destabilization; Q05BA5; F442A p/CIP-EGFP cells, EGFP fluorescence, 16 h; decrease of EGFP signal, % at 10 µM; 290,000 tested, 0.01% active; AID 1984;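 active = EGFP signal decrease of at least 30% at 10 µM or well 3 SD below plate mean, unless failing retest; inactive = the rest, including hits failing retest or dose response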
MPTP inh: inhibitors of mitochondrial permeability transition pore; 360,000 tested, 1.4% active; inhibition, % at 10 µM; AID 602449; isolated mouse mitochondria, Ca2+ swelling absorbance, 30 min;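 active = inhibition of 50% or more, scaled per plate between neutral and stimulator controls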;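 also: 0% = DMSO wells given calcium and 100% = 1 mM EGTA wells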
Starred values were filed as active, the others as inactive; x = no result given; ! = repeats disagree.

SMILES	beta cell repl	GRIN3A LBD mod	FAS TE block	pCIP destab	MPTP inh
Cc1ccn(CC(=O)N2CCCC(N3CCN(c4cccc(Cl)c4)CC3)C2)n1 (stereo unspecified)	-3	0	-3	9	0
COc1cccc(-c2nc(NC(C)(C)C)c3ccccc3n2)c1O	-6	-6	28	2	16
Fc1ccc(Nc2nc3ccccc3s2)cc1	-1	20*	4	-5	0
O=C(/C=C/c1cccs1)c1ccc(Br)cc1	-2	0	0	0	48
COc1ccc(-c2cccc(NC(=O)c3ccco3)c2)nn1	-1	43*	-5	x	0
CCN(CC)C(=O)C1=C(C)N(Cc2ccc(OC)cc2)C(=O)C(CC(=O)NCCN2CCOCC2)C1 (stereo unspecified)	x	x	-7	x	2
Cc1cccc(NC(=O)CCC2CCN(C(=O)C3CC=CCC3)CC2)c1 (stereo unspecified)	0	0	-2	-21	-1
O=[N+]([O-])c1[nH]cnc1/C=C/c1ccccc1	-2	22*	-3	5	2
COc1ccc2nc(Nc3nc4cc5c(cc4s3)OCO5)sc2c1	-2	14*	1	-4	2
Cc1ccsc1CN(C)C(=O)CCc1nnc(COc2ccccc2)o1	-2	-6	-3	-11	2
Cc1cccc(NCC(=O)N/N=C\c2c[nH]c3ccccc23)c1	3	16*	10	-2	1
Oc1ccc(-c2csc(Nc3ccc4c(c3)OCO4)n2)c(O)c1	x	7	18	x	1
COc1cccc(OC)c1NC(=O)CN1CCN(C)CC1	-1	0	-10	-16	-1
O=C(CSc1nc2ccc(Cl)cc2[nH]1)c1c[nH]c2ccccc12	-4	12*	-6	-4	6
CCCCS(=O)(=O)Nc1ccc2ncn(C)c(=O)c2c1	1	11*	-4	-4	-2
COc1ccccc1C(=O)OCCc1ccccc1	x	-2	-1	x	2
CC[C@@H]1CCC[C@@H](O)[C@@H](C)C(=O)O[C@H](C)[C@@H](C)C/C=C(C)/C(OC)=C\C(=O)N(C)C([C@@H](C)CC)C(=O)N(C)[C@@H](C(C)C)C(=O)N(C)[C@@H](COC)C(=O)N2CCC[C@H]2C(=O)N(C)[C@@H](C(C)C)C(=O)N2CCC[C@H]2C(=O)O1 (stereo partly specified)	x	x	5	x	2
CCOc1ccc2nc(SCc3cccc(C)c3)nc(C)c2c1	0	15*	-2	-26	42
O=C(Cc1cccc(NC(=O)C2CCCN(C(=O)C3CCC3)C2)c1)Nc1cccc(C(=O)N2CCOCC2)c1 (stereo unspecified)	x	0	-12	x	-1
Cc1ccc(S(=O)(=O)Nc2cccc(-c3ccc(N4CCCCCC4)nn3)c2)cc1C	-8	2	39	-4	-1
COc1ccc(CCN2C(=O)C=CC2=O)cc1OC	x	20*	-5	x	-1
O=C(Nc1ccccc1)c1nc[nH]c1C(=O)NCCCNC(=O)c1[nH]cnc1C(=O)Nc1ccccc1	0	9	3	x	-1
Cc1cc(C)cc(Oc2cc(NC(=O)c3cn(C)nc3C)cc([N+](=O)[O-])c2)c1	-5	13*	10	-3	32
Cc1nc(NC(=O)/C=C/c2ccccc2)sc1C(=O)Nc1ccccc1	-3	21*	-2	-6	1
Cc1nn(-c2ccccc2)c2c1C(c1ccc(Cl)cc1)N(c1ccccc1)C(=O)N2 (stereo unspecified)	1	-1	27	-8	2
SMILES	beta cell repl	GRIN3A LBD mod	FAS TE block	pCIP destab	MPTP inh
CCCCNC(=O)c1nc(-c2cc3ccccc3[nH]2)oc1-c1ccccc1	x	x	x	x	-1
Cc1ccc(C(=O)Nn2c(N)c(S(=O)(=O)c3ccc(C)cc3)c3nc4ccccc4nc32)cc1	1	7	16	1	20
COc1ccc2nc(Nc3ccccc3)sc2c1	-4	30*	11	8	0
COC(=O)[C@]12CCCCC=C1N(Cc1ccco1)C(=O)[C@H](CC(=O)N1CCOCC1)C2	x	x	-15	x	1
CC(=O)c1c(C)[nH]c(C(=O)Nc2cccc(S(=O)(=O)N3CCOCC3)c2)c1C	0	-1	1	4	4
CCc1nc2c(OCC(=O)c3ccc(F)cc3)cccn2c1N(C)C(=O)C(C)C	x	x	-1	x	0
NCCCCCc1cn([C@@H](CCC(=O)O)C(=O)NCCCCCCCCCCC(=O)N2CCNCC2)nn1	2	1	-5	x	0
CN(C)c1ccc(NC(=O)Nc2ccc3snnc3c2)cc1	-1	36*	-3	-6	2
O=C(NCc1ccccc1F)c1ccc(S(=O)(=O)Nc2cccc(C(F)(F)F)c2)cc1	1	27*	11	-7	7
CC1(C(=O)Nc2ccccc2)CCN1C(=O)C1(c2ccccc2)CC1 (stereo unspecified)	x	x	-2	x	2
CN(Cc1ccccc1)C(=O)c1ccc(NC(=O)Cc2ccc(NC(=O)C3CCN(C(=O)CCc4ccccc4)CC3)cc2)cc1	x	13*	12	x	0
CC(=O)Nc1ccc(-c2cn3cc(C)ccc3n2)cc1	0	20*	-6	8	0
CC(C)=CCc1c(O)ccc(C2COc3c(CC=C(C)C)c(O)cc(O)c3C2=O)c1O (stereo unspecified)	-6	11*	22	x	3
Cc1ccc(-c2n[nH]c(=S)n2/N=C/c2ccc(C)s2)cc1	-3	-12	0	-5	1
Cc1cc(C)c(NC(=O)CSc2nnc(SCC(=O)Nc3c(C)cc(C)cc3C)n2N)c(C)c1	-1	-4	-5	-10	4
CCCCNC(=O)c1nc(C2CCNCC2)oc1-c1cccc(C(F)(F)F)c1	x	x	x	x	0
Cc1cc(C(N)=O)c2cc(Br)ccc2n1	1	13*	-9	-1	1
Cc1ccc(N2CCN(C(C(=O)Nc3c(C)cccc3C)c3cc4ccccc4o3)CC2)cc1 (stereo unspecified)	x	x	x	x	0
CC(=O)C1=C(C)OC(N)=C(C#N)C1c1ccncc1 (stereo unspecified)	0	11*	-2	-7	0
COc1ccccc1N=C1SC(C(=O)Nc2cccc(Cl)c2Cl)C(N)=C1C(N)=O (stereo unspecified)	-7	0	3	1	2
O=C(Nc1cccc(-c2cn3cccnc3n2)c1)Nc1ccccc1F	1	12*	3	-3	0
O=C(Nc1ccc(O)c(-c2nc3ccccc3s2)c1)c1cccs1	-3	26*	18	-2	8
COc1ccc(/C=N/NC(=O)c2nc(Cl)c(Cl)c(N)c2Cl)cc1COc1ccc(F)cc1F	-4	10*	13	-10	-1
CN(CC(=O)Nc1cccc(F)c1)C(=O)/C=C/c1ccc2ccccc2n1	-5	2	-3	1	-1
O=C(NC1CCCCC1)C(c1ccc(-c2ccccc2)cc1)n1c(=O)c(-c2ccco2)nc2ccccc21 (stereo unspecified)	x	x	x	x	-2
O=C1S/C(=C\c2ccccn2)C(=O)N1Cc1ccccc1F	1	13*	-6	-5	-3
Cc1ccc(S(=O)(=O)NCCc2c[nH]c3ccccc23)cc1	-2	23*	7	-5	2
CCc1nc2ccc(C(=O)N(C)CCCN(C)C)cn2c1N(C=O)CCC(C)C	x	x	-9	x	-2
